Laboratory results as given in the supplement of paper PMC4466140.

These binders were tested against AgAbp1 (assay: SPOT peptide array binding signal intensity (averaged, normalized) (arbitrary units (background-subtracted, floor 0; scale differs between SH3 domains)); higher = stronger binding of the SH3 domain to the peptide).
Summary of the method: (§1)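 Binding signal refers to normalized, background-subtracted spot intensity averaged over replicates, expressed in arbitrary units that differ between domains. GST-fused SH3 domains from four yeast species were incubated at 10 μg/ml overnight at 4°C on cellulose membranes of synthetic 15-mer peptides with cysteines replaced by serines. Bound protein was detected with anti-GST antibody, an HRP anti-mouse secondary and luminol, and quantified with Genespotter.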

Row | Binder | SPOT peptide array binding signal intensity
1 | APKHAPPPVPNETDN | ≤ 0

Each binder was assayed against AgBbc1 in the same assay as above.
Summary of the method: as §1

Row | Binder | SPOT peptide array binding signal intensity
2 | APKHAPPPVPNETDN | ≤ 0

Each binder was assayed against AgBem1-D1 in the same assay as above.
Summary of the method: as §1

Row | Binder | SPOT peptide array binding signal intensity
3 | APKHAPPPVPNETDN | ≤ 0

Each binder was assayed against AgBzz1-D1 in the same assay as above.
Summary of the method: as §1

Row | Binder | SPOT peptide array binding signal intensity
4 | APKHAPPPVPNETDN | 72

What follows are binders tested against AgBzz1-D2 in the same assay as above.
Summary of the method: as §1

Row | Binder | SPOT peptide array binding signal intensity
5 | APKHAPPPVPNETDN | ≤ 0

The binders below were run against AgCyk3 in the same assay as above.
Summary of the method: as §1

Row | Binder | SPOT peptide array binding signal intensity
6 | APKHAPPPVPNETDN | ≤ 0

What follows are binders tested against AgFus1 in the same assay as above.
Summary of the method: as §1

Row | Binder | SPOT peptide array binding signal intensity
7 | APKHAPPPVPNETDN | ≤ 0

These binders were tested against AgHof1 in the same assay as above.
Summary of the method: as §1

Row | Binder | SPOT peptide array binding signal intensity
8 | APKHAPPPVPNETDN | ≤ 0

The binders below were run against AgHse1 in the same assay as above.
Summary of the method: as §1

Row | Binder | SPOT peptide array binding signal intensity
9 | APKHAPPPVPNETDN | ≤ 0

These binders were tested against AgLsb1 in the same assay as above.
Summary of the method: as §1

Row | Binder | SPOT peptide array binding signal intensity
10 | APKHAPPPVPNETDN | ≤ 0

These binders were tested against AgLsb4 in the same assay as above.
Summary of the method: as §1

Row | Binder | SPOT peptide array binding signal intensity
11 | APKHAPPPVPNETDN | ≤ 0

What follows are binders tested against AgMyo5 in the same assay as above.
Summary of the method: as §1

Row | Binder | SPOT peptide array binding signal intensity
12 | APKHAPPPVPNETDN | 1790

The binders below were run against AgNbp2 in the same assay as above.
Summary of the method: as §1

Row | Binder | SPOT peptide array binding signal intensity
13 | APKHAPPPVPNETDN | ≤ 0

The binders below were run against AgRvs167 in the same assay as above.
Summary of the method: as §1

Row | Binder | SPOT peptide array binding signal intensity
14 | APKHAPPPVPNETDN | ≤ 0

The binders below were run against AgSho1 in the same assay as above.
Summary of the method: as §1

Row | Binder | SPOT peptide array binding signal intensity
15 | APKHAPPPVPNETDN | ≤ 0

What follows are binders tested against AgSla1-D1-D2 in the same assay as above.
Summary of the method: as §1

Row | Binder | SPOT peptide array binding signal intensity
16 | APKHAPPPVPNETDN | ≤ 0

Each binder was assayed against AgSla1-D3 in the same assay as above.
Summary of the method: as §1

Row | Binder | SPOT peptide array binding signal intensity
17 | APKHAPPPVPNETDN | 2.5

What follows are binders tested against CaAbp1-D1 in the same assay as above.
Summary of the method: as §1

Row | Binder | SPOT peptide array binding signal intensity
18 | APKHAPPPVPNETDN | ≤ 0

What follows are binders tested against CaAbp1-D2 in the same assay as above.
Summary of the method: as §1

Row | Binder | SPOT peptide array binding signal intensity
19 | APKHAPPPVPNETDN | ≤ 0

Each binder was assayed against CaBbc1 in the same assay as above.
Summary of the method: as §1

Row | Binder | SPOT peptide array binding signal intensity
20 | APKHAPPPVPNETDN | 0.25

Each binder was assayed against CaBem1-D1 in the same assay as above.
Summary of the method: as §1

Row | Binder | SPOT peptide array binding signal intensity
21 | APKHAPPPVPNETDN | ≤ 0

Each binder was assayed against CaBzz1-D1 in the same assay as above.
Summary of the method: as §1

Row | Binder | SPOT peptide array binding signal intensity
22 | APKHAPPPVPNETDN | 992

The binders below were run against CaBzz1-D2 in the same assay as above.
Summary of the method: as §1

Row | Binder | SPOT peptide array binding signal intensity
23 | APKHAPPPVPNETDN | 115

The binders below were run against CaCyk3 in the same assay as above.
Summary of the method: as §1

Row | Binder | SPOT peptide array binding signal intensity
24 | APKHAPPPVPNETDN | ≤ 0

These binders were tested against CaFus1 in the same assay as above.
Summary of the method: as §1

Row | Binder | SPOT peptide array binding signal intensity
25 | APKHAPPPVPNETDN | ≤ 0

These binders were tested against CaHof1 in the same assay as above.
Summary of the method: as §1

Row | Binder | SPOT peptide array binding signal intensity
26 | APKHAPPPVPNETDN | ≤ 0

These binders were tested against CaHse1 in the same assay as above.
Summary of the method: as §1

Row | Binder | SPOT peptide array binding signal intensity
27 | APKHAPPPVPNETDN | 1.75

What follows are binders tested against CaLsb1 in the same assay as above.
Summary of the method: as §1

Row | Binder | SPOT peptide array binding signal intensity
28 | APKHAPPPVPNETDN | ≤ 0

What follows are binders tested against CaLsb4 in the same assay as above.
Summary of the method: as §1

Row | Binder | SPOT peptide array binding signal intensity
29 | APKHAPPPVPNETDN | ≤ 0

Each binder was assayed against CaMyo5 in the same assay as above.
Summary of the method: as §1

Row | Binder | SPOT peptide array binding signal intensity
30 | APKHAPPPVPNETDN | 110

Each binder was assayed against CaNbp2 in the same assay as above.
Summary of the method: as §1

Row | Binder | SPOT peptide array binding signal intensity
31 | APKHAPPPVPNETDN | ≤ 0

These binders were tested against CaRvs167 in the same assay as above.
Summary of the method: as §1

Row | Binder | SPOT peptide array binding signal intensity
32 | APKHAPPPVPNETDN | ≤ 0

The binders below were run against CaRvs167-3 in the same assay as above.
Summary of the method: as §1

Row | Binder | SPOT peptide array binding signal intensity
33 | APKHAPPPVPNETDN | ≤ 0

These binders were tested against CaSho1 in the same assay as above.
Summary of the method: as §1

Row | Binder | SPOT peptide array binding signal intensity
34 | APKHAPPPVPNETDN | ≤ 0

What follows are binders tested against CaSla1-D1-D2 in the same assay as above.
Summary of the method: as §1

Row | Binder | SPOT peptide array binding signal intensity
35 | APKHAPPPVPNETDN | ≤ 0

These binders were tested against CaSla1-D3 in the same assay as above.
Summary of the method: as §1

Row | Binder | SPOT peptide array binding signal intensity
36 | APKHAPPPVPNETDN | ≤ 0

Each binder was assayed against ScAbp1 in the same assay as above.
Summary of the method: as §1

Row | Binder | SPOT peptide array binding signal intensity
37 | APKHAPPPVPNETDN | ≤ 0
